Results taken from PubChem BioAssay (NCATS).
Results filed as inconclusive are left out. The source made the active and inactive calls. Unless noted, calls come from the whole dose curve; as a rule, active = well fitted curve in the direction sought with a large enough effect; inconclusive = small, poorly fitted or top-dose-only effect, or another doubt; inactive = no such curve, though single readings can be large; an effect the other way counts as inactive or inconclusive.

How the values were obtained:
[1] = Cell Viability - BJ (AID 421; calls by dose curve;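 note: potency is the fitted concentration of half-maximal effect; cells exposed to compound for 40 hours at 37 °C before readout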); details: BJ fibroblast viability, qHTS
Procedure, shortened: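 Luminescent ATP signal (CellTiter-Glo, 20 min at room temperature) served as the read-out of viable BJ cells after 40 hours of compound treatment. Responses were scaled between DMSO and 100 uM tamoxifen, and AC50 values were obtained by Hill modeling.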

[2] = Cell Viability - Jurkat (AID 426;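 active = dose-dependent loss of cell ATP signal giving a full or clear fitted curve, ranked by lower potency value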; note: potency is the fitted concentration of half-maximal effect); details: qHTS
Procedure, shortened: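 Cells of the human T-cell leukemia line Jurkat (E6-1) are seeded at 5000 per well, treated with compound across a concentration range for 40 hours at 37 °C, then lysed with CellTiter-Glo; luminescence reports ATP.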

[3] = Cell Viability - Hek293 (AID 427;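 active = compounds whose dose-response curve shows a full or clear partial loss of cell viability, called from curve shape rather than a numeric limit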;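 note: potency is the fitted concentration of half-maximal effect; cells exposed to compound for 40 hours at 37 °C before reading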); details: qHTS
Procedure, shortened: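 Luminescent ATP read-out (CellTiter-Glo, 20 min RT) after 40 hr compound exposure at 37 °C in complete medium. Signal normalized to DMSO (basal) and 100 uM tamoxifen (100% inhibition); concentration-response fitted with the standard Hill equation to give AC50.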

[4] = Cell Viability - HepG2 (AID 433; calls by dose curve;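 note: potency is the fitted concentration of half-maximal effect; potency for ATP loss meaning cytotoxicity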); details: qHTS
Procedure, shortened: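 In this qHTS format, a 40 h, 37 °C compound incubation of HepG2 cells in complete medium precedes a 20 min CellTiter-Glo step at room temperature. Tamoxifen and doxorubicin serve as positive controls; Hill-equation fits yield AC50.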

[5] = Cell Viability - MRC5 (AID 434; calls by dose curve;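 note: potency is the fitted concentration of half-maximal effect; potency reflects cytotoxicity seen as loss of intracellular ATP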); details: MRC5 lung fibroblast viability, qHTS
Procedure, shortened: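 ATP luminescence read-out (CellTiter-Glo, 20 min RT) after 40 hr, 37 °C compound exposure of 1500 MRC5 cells/well. Data normalized to DMSO (basal) and 100 uM tamoxifen (100% inhibition); AC50 from standard Hill equation.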

[6] = Cell Viability - SK-N-SH (AID 435; calls by dose curve;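 note: potency is the fitted concentration of half-maximal effect; compound exposure lasted 40 h at 37 °C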); details: SK-N-SH neuroblastoma cell viability qHTS
Procedure, shortened: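 Human neuroblastoma line, 40 h exposure at 37 °C, ATP quantified via luciferase luminescence; DMSO and 100 uM tamoxifen define 0 and 100% inhibition for AC50 fitting.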

[7] = target: Mitogen-activated protein kinase 10 (Mus musculus) (UniProt Q61831); assay: JNK3 AlphaScreen Assay (AID 530; active = well fitted curve in either direction with a large enough effect, not every such curve was filed as active;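 note: kinase came from lysate of stimulated human HepG2 cells; signal reports phosphorylation of biotinylated GST-cJun 1-79 at Ser73 with 10 µM ATP; % is set by controls: 0 for no effect and ±100 for the full control effect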); details: JNK3 lysate, c-Jun phosphorylation; series mostly up to 57.1 µM
Procedure, shortened: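 Activity was read by AlphaScreen after JNK3-containing HepG2 lysate (cytokine pre-activated) phosphorylated biotinylated GST-cJun with 10 uM ATP at room temperature. Phospho-Ser73 cJun antibody with Protein-A acceptor beads provided detection.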

[8] = Cell Viability - N2a (AID 540); details: N2a mouse neuroblastoma cell viability; activity change, negative = cytotoxicity: at 92.2 µM (top of the series);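 note: plate controls were DMSO alone for no effect and tamoxifen control for full effect; nearly all actives have a fitted effect of over 45% in size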
Procedure, shortened: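 Cytotoxicity was scored as loss of cellular ATP in N2a cells, a mouse neuroblastoma line. Compounds are applied in a qHTS concentration series for 40 hr at 37 °C.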

[9] = Cell Viability - NIH 3T3 (AID 541); details: NIH 3T3 cell viability, qHTS; activity change, negative = cytotoxicity: at 92.2 µM (top of the series);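 note: plate controls were DMSO alone for no effect and tamoxifen positive control for full effect; nearly all actives have a fitted effect of over 25% in size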
Procedure, shortened: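 Cells seeded at 1000/well, rested 5 hr at 37 °C, then dosed and incubated 40 hr at 37 °C. CellTiter-Glo added, 20 min room temperature, luminescence read. AC50 by Hill fit.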

[10] = Cell Viability - HUV-EC-C (AID 542); details: HUV-EC-C endothelial cell viability, qHTS; series mostly up to 92.2 µM; note: % is set by controls: 0 for no effect and ±100 for the full control effect; nearly all actives have a fitted effect of over 35% in size
Procedure, shortened: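 Cells were seeded at 1000 per well and incubated 5 hr at 37 °C before compound addition. After 40 hr at 37 °C, CellTiter-Glo reagent was added for 20 min and luminescence read. AC50 values came from Hill-equation modelling.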

[11] = Cell Viability - H-4-II-E (AID 543); details: H-4-II-E rat hepatoma viability; series mostly up to 92.2 µM; note: % is set by controls: 0 for no effect and ±100 for the full control effect; nearly all actives have a fitted effect of over 35% in size
Procedure, shortened: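 Cells seeded at 1500 per well and rested 5 hr; compounds added; 40 hr incubation at 37 °C; CellTiter-Glo added, 20 min at room temperature; luminescence read. Hill-equation fits gave AC50.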

[12] = Cell Viability - SH-SY5Y (AID 544); details: SH-SY5Y neuroblastoma cell viability; viability change, negative = cytotoxic: at 92.2 µM (top of the series); note: nearly all actives have a fitted effect of over 55% in size
Procedure, shortened: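 Cells were plated at 1500 per well and allowed 5 hr at 37 °C. Compounds were added across a concentration range and incubated 40 hr at 37 °C. CellTiter-Glo was added for 20 min at room temperature before luminescence reading.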

[13] = Cell Viability - Renal Proximal Tubule (AID 545); details: renal proximal tubule cells viability, primary cells of rat origin; series mostly up to 91.7 µM; note: nearly all actives have a fitted effect of over 40% in size
Procedure, shortened: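 In this qHTS format, normal rat kidney-derived proximal tubule cells in complete culture medium receive compound titrations, then sit 40 hours at 37 °C before luciferase-based ATP quantitation; potency is reported as AC50 from concentration-response curves.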

[14] = Cell Viability - Mesenchymal (AID 546); details: mesenchymal cells viability, qHTS; series mostly up to 91.7 µM;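 note: cells exposed to compound for 40 hours before reading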
Procedure, shortened: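 Human renal mesenchymal cells (glomerulus-derived), 1000 cells/well, 5 hr 37 °C pre-incubation; compound 40 hr, 37 °C; CellTiter-Glo, 20 min RT; luminescence; AC50 via Hill equation.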

[15] = Cellular Toxicity (caspase-3) HepG2 (AID 654); details: HepG2 caspase-3 activation, luminescence; series mostly up to 92.2 µM;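 note: cells exposed to compound for 16 hours before reading; 0% = DMSO alone and 100% = caspase signal from 100 µM tamoxifen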
Procedure, shortened: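 Caspase 3/7 activation in HepG2 is measured as rising luminescence after a 16 hr treatment at 37 °C. Values are scaled between DMSO basal and 100 uM tamoxifen, and AC50 is fitted with the Hill equation.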

[16] = Cellular Toxicity (caspase-3) Jurkat (AID 655); details: Jurkat caspase-3 activation, luminescence; caspase-3 activation: at 92.2 µM (top of the series), DMSO = 0%, tamoxifen = 100%;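 note: cells exposed to compound for 16 h at 37 °C before reading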
Procedure, shortened: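 qHTS in human Jurkat T-cell leukemia line: 16 hr compound treatment at 37 °C, caspase-3/7 activity measured by Caspase-Glo luminescence. AC50 derived from Hill equation.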

[17] = Cellular Toxicity (caspase-3) HUV-EC-C (AID 656); details: HUV-EC-C cells, caspase-3 activation (apoptosis), vehicle = 0, 100 µM tamoxifen = 100%; series mostly up to 92.2 µM;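 note: cells exposed to compound for 16 h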
Procedure, shortened: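 Concentration-dependent caspase 3/7 induction was assessed in HUV-EC-C cells exposed for 16 hours. Data scaled between DMSO and tamoxifen (100 uM) controls.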

[18] = Cellular Toxicity (caspase-3) SHSY5Y (AID 657); details: SH-SY5Y caspase-3 activation, DMSO zero, 10 µM staurosporine = 100%; series mostly up to 91.7 µM;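 note: cells exposed to compound for 16 hours at 37 °C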
Procedure, shortened: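 Readout: caspase-cleaved peptide-aminoluciferin substrate driving luciferase light in SH-SY5Y neuroblastoma cells after 16 h treatment. Response normalized to DMSO and 10 uM staurosporine controls.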

[19] = Cellular Toxicity (caspase-3) BJ (AID 658); details: BJ fibroblasts, luminescence, normalized: DMSO 0%, staurosporine 100%; series mostly up to 91.7 µM
Procedure, shortened: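 qHTS, BJ fibroblasts, 1000 cells/well; 5 hr preincubation, 16 hr compound, 37 °C; Caspase-Glo 3/7 reagent, 1 hr RT; luminescence. DMSO = 0%, 10 uM staurosporine = 100%. Hill-equation AC50.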

[20] = Cellular Toxicity (caspase-3) MRC-5 (AID 659); details: MRC-5 cells, luminescence, normalized: DMSO 0%, 10 µM staurosporine 100%; series mostly up to 91.7 µM;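 note: cells exposed to compound for 16 h at 37 °C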
Procedure, shortened: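 MRC-5 fibroblasts, 1500/well; 16 h cpd, 37 °C; Caspase-Glo 3/7, 1 h RT; lumi read. Norm: DMSO = 0%, 10 uM staurosporine = 100%. Hill-fit AC50 from qHTS conc-response.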

CC(=O)Nc1ccccc1C
inactive: Potency [1] > 92 µM | Potency [2] > 92 µM | Potency [3] > 92 µM | Potency [4] > 92 µM | Potency [5] > 92 µM | Potency [6] > 92 µM | outcome [7] | activity change, negative = cytotoxicity [8] 2.99% | Potency [9] | Potency [10] | Potency [11] | Potency [12] | Potency [13] | Potency [14] | Potency [15] | caspase-3 activation [16] 1.08% | outcome [17] | outcome [18] | outcome [19] | outcome [20]

CCCCCCCCN
inactive: Potency [1] > 92 µM | Potency [2] > 92 µM | Potency [3] > 92 µM | Potency [4] > 92 µM | Potency [5] > 92 µM | Potency [6] > 92 µM | outcome [7] | activity change, negative = cytotoxicity [8] 7.89% | Potency [9] | Potency [10] | Potency [11] | Potency [12] | Potency [13] | Potency [14] | Potency [15] | caspase-3 activation [16] 1.3% | outcome [17] | outcome [18] | outcome [19] | outcome [20]

O=Cc1cccc(Br)c1
inactive: Potency [1] > 92 µM | Potency [2] > 92 µM | Potency [3] > 92 µM | Potency [4] > 92 µM | Potency [5] > 92 µM | Potency [6] > 92 µM | outcome [7] | activity change, negative = cytotoxicity [8] 0.0642% | Potency [9] | Potency [10] | Potency [11] | Potency [12] | Potency [13] | Potency [14] | Potency [15] | caspase-3 activation [16] 2.44% | outcome [17] | outcome [18] | outcome [19] | outcome [20]

O=C1CCCCC1
inactive: Potency [1] > 92 µM | Potency [2] > 92 µM | Potency [3] > 92 µM | Potency [4] > 92 µM | Potency [5] > 92 µM | Potency [6] > 92 µM | outcome [7] | activity change, negative = cytotoxicity [8] -6.92% | Potency [9] | Potency [10] | Potency [11] | Potency [12] | Potency [13] | Potency [14] | Potency [15] | caspase-3 activation [16] 1% | outcome [17] | outcome [18] | outcome [19] | outcome [20]

Cc1ccccc1C#N
inactive: Potency [1] > 92 µM | Potency [2] > 92 µM | Potency [3] > 92 µM | Potency [4] > 92 µM | Potency [5] > 92 µM | Potency [6] > 92 µM | outcome [7] | activity change, negative = cytotoxicity [8] -9.75% | Potency [9] | Potency [10] | Potency [11] | Potency [12] | Potency [13] | Potency [14] | Potency [15] | caspase-3 activation [16] 0.133% | outcome [17] | outcome [18] | outcome [19] | outcome [20]

Nc1ccc([N+](=O)[O-])c(N)c1
inactive: Potency [1] > 92 µM | Potency [2] > 92 µM | Potency [3] > 92 µM | Potency [4] > 92 µM | Potency [5] > 92 µM | Potency [6] > 92 µM | outcome [7] | activity change, negative = cytotoxicity [8] 0.888% | Potency [9] | Potency [10] | Potency [11] | Potency [12] | Potency [13] | Potency [14] | Potency [15] | caspase-3 activation [16] 0.952% | outcome [17] | outcome [18] | outcome [19] | outcome [20]

NS(=O)(=O)O
inactive: Potency [1] > 92 µM | Potency [2] > 92 µM | Potency [3] > 92 µM | Potency [4] > 92 µM | Potency [5] > 92 µM | Potency [6] > 92 µM | outcome [7] | activity change, negative = cytotoxicity [8] -0.868% | Potency [9] | Potency [10] | Potency [11] | Potency [12] | Potency [13] | Potency [14] | Potency [15] | caspase-3 activation [16] 0.859% | outcome [17] | outcome [18] | outcome [19] | outcome [20]

COc1cccc(N)c1
inactive: Potency [1] > 92 µM | Potency [2] > 92 µM | Potency [3] > 92 µM | Potency [4] > 92 µM | Potency [5] > 92 µM | Potency [6] > 92 µM | outcome [7] | activity change, negative = cytotoxicity [8] -15.1% | Potency [9] | Potency [10] | Potency [11] | Potency [12] | Potency [13] | Potency [14] | Potency [15] | caspase-3 activation [16] 2.35% | outcome [17] | outcome [18] | outcome [19] | outcome [20]

OC1CCCC1
inactive: Potency [1] > 92 µM | Potency [2] > 92 µM | Potency [3] > 92 µM | Potency [4] > 92 µM | Potency [5] > 92 µM | Potency [6] > 92 µM | outcome [7] | activity change, negative = cytotoxicity [8] -9.14% | Potency [9] | Potency [10] | Potency [11] | Potency [12] | Potency [13] | Potency [14] | Potency [15] | caspase-3 activation [16] 0.809% | outcome [17] | outcome [18] | outcome [19] | outcome [20]

C1COC1
inactive: Potency [1] > 92 µM | Potency [2] > 92 µM | Potency [3] > 92 µM | Potency [4] > 92 µM | Potency [5] > 92 µM | Potency [6] > 92 µM | outcome [7] | activity change, negative = cytotoxicity [8] -2.69% | Potency [9] | Potency [10] | Potency [11] | Potency [12] | Potency [13] | Potency [14] | Potency [15] | caspase-3 activation [16] -0.0782% | outcome [17] | outcome [18] | outcome [19] | outcome [20]
